# Screening data as filed in PubChem.
# Shown are actives, neighbours in structure and some others; about 3.4% of the full set was active somewhere.
# FXN GAA850 act – activators of GAA850 frataxin (FXN) promoter; AID 540364; HEK293 lucGAA850 FXN promoter luciferase reporter, 24 h; percent of 10 µM SAHA response; activation, % at 6 µM; actives 0.56% (n = 360,000);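 active means activation above the average of all compounds screened plus 3 SD, cutoff fixed separately per campaign, cut at about 7.5% in these data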;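 further: 0% = DMSO wells and 100% = 10 µM SAHA wells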
# SMARCA2 act – increases SMARCA2 function in MMTV reporter cells; AID 652017; activation, % at 9.1 µM; actives 1% (n = 370,000); MG213 cells, MMTV-luciferase reporter, dexamethasone, overnight; in the data active means activation above about 7.8%;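 further: 0% = vehicle wells and 100% = reference activator wells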
# Gli-Sufu antag – blocks Gli-Sufu signaling in a luciferase reporter; Sufu-KO-LIGHT fibroblasts, Gli luciferase reporter luminescence; inhibition, % at 5 µM; actives 0.74% (n = 340,000); AID 588413;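 active means inhibition above about 55%, limit read from the data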;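 further: 0% = DMSO-treated cells and 100% = wells with medium but no cells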
# Cardio protect – modulators protecting cardiomyocytes from myocardial damage | H9c2 cardiomyocytes, H2O2 injury protection, ATPLite, 2 h | protection from H2O2 cell death, % at 20 µM | actives 0.63% (n = 360,000);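 active means compounds giving at least 50% protection of heart cells from peroxide-induced death in the single-dose screen, raw or plate-pattern-corrected value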;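 further: 0% = DMSO wells with peroxide and 100% = DMSO wells without peroxide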
# GalR3 antag – human GalR3 antagonism. O60755. HEK293 GalR3-CNG cAMP membrane potential fluorescence; galR3 body fused to GalR1 C-terminus. inhibition, % at 3 µM. actives 0.44% (n = 360,000). AID 651719;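 active means inhibition above the screen-wide average plus 3 SD, cut at about 13% in these data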;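 further: forskolin and galanin both at EC90 stimulate the cells; cAMP rise reported by CNG channel membrane potential dye signal; 0% = forskolin plus galanin with DMSO and 100% = forskolin alone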
# Target sequence (O60755 1-299 limits assumed): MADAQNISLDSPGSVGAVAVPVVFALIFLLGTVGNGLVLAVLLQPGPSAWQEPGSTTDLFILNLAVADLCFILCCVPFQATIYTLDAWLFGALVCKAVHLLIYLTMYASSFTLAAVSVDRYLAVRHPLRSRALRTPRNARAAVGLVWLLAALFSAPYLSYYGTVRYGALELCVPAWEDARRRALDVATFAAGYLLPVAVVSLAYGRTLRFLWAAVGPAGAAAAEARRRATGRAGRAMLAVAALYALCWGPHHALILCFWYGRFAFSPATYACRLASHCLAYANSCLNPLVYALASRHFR
# NR2F2 inh – inhibitors of human COUP-TFII (NR2F2); HEK293T NGFI-A luciferase reporter, luminescence; inhibition, % at 8.6 µM; actives 0.7% (n = 370,000); AID 686940;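 active means inhibition above a per-plate cutoff, mean inhibition of test wells between control levels plus 3 SD, cut at about 38% in these data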;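 further: cells cotransfected with COUP-TFII expression vector driving the NGFI-A reporter; 0% = median of COUP-TF2 test wells and 100% = reporter-only cells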
# An asterisk follows results filed as active; / = no result given.
SMILES,FXN GAA850 act,SMARCA2 act,Gli-Sufu antag,Cardio protect,GalR3 antag,NR2F2 inh
CC(C)(C)c1ccc(C(=O)Nc2cc(Cl)c(F)cc2C(=O)O)cc1,/,/,/,/,/,-16
O=C(Nc1cccc(NC(=O)c2ccc(-c3cccc(Br)c3)o2)c1)c1ccco1,-5,2,2,60*,-1,-15
CCOC(=O)C1=CCN(S(=O)(=O)c2ccc(Cl)cc2)C1c1ccc(C)cc1 (stereo not drawn),/,-4,/,-2,-6,-3
CC(C)(Oc1ccc(Cl)cc1)C(=O)NCc1n[nH]c(=O)c2ccccc12,0,-1,-2,29,-4,1
N#CC1C=Cc2ccccc2N1C(=O)c1ccccc1 (stereo not drawn),-2,-1,-3,1,-7,0
COc1cc(OC)cc(-c2c(Sc3ccccc3)c3cc(-c4ccc5c(c4)OCCO5)ccc3n2C)c1,/,-3,/,/,-8,13
O=C(CCn1nc(-c2ccccc2)c2ccccc2c1=O)N1CCN(c2ccccc2)CC1,-1,-3,13,53*,-1,14
O=C1C(NC(=O)N2c3ccccc3C=Cc3ccccc32)CCCCN1Cc1cccc(Cl)c1 (stereo not drawn),/,-3,/,/,/,9
NC(=O)C1=C(c2ccccc2)c2ccccc2C1=O,4,-1,14,55*,-4,-7
CC(C)Cn1c(N)c(C(=O)CSc2ccc3c(c2)OCCO3)c(=O)n(C)c1=O,-6,-6,64*,-34,-4,28
COC(=O)[C@]1(CNC(C)=O)CC(=O)N(C)[C@@H]1c1ccccc1,/,-4,/,/,/,0
CCOc1cc(/C=N/NC(=O)c2cccnc2)ccc1O,0,-2,2,-1,0,27
Cc1cc(C)c(S(=O)(=O)N2CCN(C(=O)c3cc(=O)[nH]c4ccccc34)CC2)c(C)c1,3,0,-3,63*,-6,6
COc1cc2nc(Nc3ccc(F)cc3)nc(N)c2cc1OC,0,0,6,55*,-5,-2
Cn1c2nc(=O)n(-c3ccccc3)c(=O)c-2nc2c1CCCC2,-1,/,/,2,/,/
CCOC(=O)c1cccc(NC(=O)CSc2nc3ccccc3c(=O)n2CCOC)c1,-3,-6,11,69*,-4,7
Cc1[nH]n2c(=O)cc(C(C)(C)C)nc2c1-c1ccccc1,-4,-4,15,53*,2,12
COc1cccc(CNC(=O)[C@H]2CCCN2C(=O)[C@H]2CCCN2)c1,/,-7,/,/,-8,-12
CCN(CC)c1ccc(/C=C2\SC(=O)N(C(C)C)C2=O)o1,14*,/,-32,-16,/,/
CC(C)(C)C(=O)Nc1cccc(-c2nnc(-c3cccc(NC(=O)C(C)(C)C)c3)o2)c1,-1,0,11,64*,6,14
O=C(NCCc1c[nH]c2ccccc12)c1ccc([N+](=O)[O-])o1,-1,-1,/,-17,-4,28
Fc1ccc(CSc2ccc3nnc(-c4cccnc4)n3n2)cc1,2,1,15,80*,-2,-11
Cc1cc(C)c2cc(CN(Cc3ccco3)C(=O)NCc3ccccc3)c(=O)[nH]c2c1,1,2,-20,14,14*,4
CCN(C[C@H]1N[C@@](CC)(C(=O)OC)[C@H]2C(=O)N(Cc3ccccc3)C(=O)[C@@H]12)C(C)=O,2,-2,-4,10,-2,7
CCCOc1cccc(-c2cc(C(=O)N/N=C/c3ccccn3)c3ccccc3n2)c1,-9,-6,36,39,-3,19
CC(=O)c1ccc(-c2cnc3c(NC=O)cc(-c4cccc(C(=O)N(C)C)c4)cn23)cc1,-2,-1,/,76*,-2,-27
COc1ccc(C)cc1N(C(=O)CNC(=O)c1ccco1)C(C(=O)NC1CCCC1)c1cccnc1 (stereo not drawn),-1,-1,5,6,-2,2
CCN(Cc1ccccc1)C(=O)c1[nH]c2ccc(OC)cc2c1C,1,4,9,-4,-12,6
CCCNC(=O)C1(C)CCCN(Cc2ccc3ccccc3c2)C1 (stereo not drawn),0,-4,/,-7,0,10
